A selection: hits, their analogues and other compounds. The true share with any hit is near 1.5%.
RECQ1 helicase – inhibitors of human RECQ1 DNA helicase; RECQ1 DNA unwinding, red fluorescence kinetic read; Potency, µM (doses to about 57.3 µM), inactives show at the highest dose activity, negative = inhibition, hits mostly inhibitors; 0.54% of 240,000 active; AID 2549;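 further: potency means the concentration at half of the fitted maximal effect; plate controls were vehicle for no effect and no enzyme for full effect; nearly all actives have a fitted effect of over 30% in size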
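RECQ1T1 50 nM; forked duplex (20 bp + 30-nt ss tails) 200 nM, ATP 2 mM final; pH 8.0, 2 mM MgCl2, 2.5 ug/ml poly(dI-dC); 15 min compound preincubation; discontinuous kinetic read over 2 h at RT.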
WRN helicase inh – WRN helicase (human) inhibition; AID 651768; Potency, µM (titrated, usually from 114 µM), for inactives: at the highest dose activity change, negative = inhibition, actives largely listed as inhibitors; WRN helicase unwinding, fluorescent forked duplex, kinetic; 0.46% of 360,000 active; Q14191; further: potency means the concentration at half of the fitted maximal effect; nearly all actives have a fitted effect of over 55% in size
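Kinetic fluorescence helicase assay: unwinding of a quenched forked DNA duplex (100 nM final) with 2 mM ATP final raises red fluorescence (525/598 nm). Compounds sat 15 min at room temperature with 20 nM WRN beforehand.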
FEN1 inh – human FEN1 inhibition; P39748; Recombinant FEN1 flap cleavage, fluorescence, 15 min; Potency, µM (doses to about 114 µM), for the others: top-dose activity change, negative = inhibition, usual class: inhibitors; 0.35% of 390,000 active; AID 588795; further: potency means the concentration at half of the fitted maximal effect; nearly all actives have a fitted effect of over 65% in size
Target sequence (P39748 whole entry, looked up): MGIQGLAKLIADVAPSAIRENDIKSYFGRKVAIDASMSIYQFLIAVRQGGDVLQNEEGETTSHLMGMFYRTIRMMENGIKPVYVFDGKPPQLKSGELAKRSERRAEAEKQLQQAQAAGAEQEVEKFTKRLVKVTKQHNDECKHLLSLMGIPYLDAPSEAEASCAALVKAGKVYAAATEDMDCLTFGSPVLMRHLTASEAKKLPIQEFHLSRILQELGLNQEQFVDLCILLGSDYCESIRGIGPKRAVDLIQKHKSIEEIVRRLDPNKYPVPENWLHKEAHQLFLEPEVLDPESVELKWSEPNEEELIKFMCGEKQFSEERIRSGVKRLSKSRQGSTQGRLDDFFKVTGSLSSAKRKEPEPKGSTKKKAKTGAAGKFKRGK
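Recombinant FEN1 (10 nM) was preincubated with pin-transferred compounds for 15 min at room temperature, then flap DNA substrate (50 nM final) was added. Plates were read at 0 and 15 min, and normalized concentration–response data were fitted to a four-parameter Hill equation.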
BLM inh – blocks DNA unwinding by human BLM helicase; P54132; recombinant BLM DNA unwinding, fluorescence dequenching; Potency, µM (series often up to 56.1 µM), without a hit: at the highest dose activity change, negative = inhibition, hits mostly inhibitors; 0.2% of 350,000 active; AID 2528;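 further: potency means the concentration at half of the fitted maximal effect; plate controls were vehicle for no effect and no enzyme for full effect; nearly all actives have a fitted effect of over 35% in size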
APEX1 inh – blocks human APE1 abasic DNA cleavage; Potency, µM (series often up to 65.8 µM), for inactives: at the top dose activity change, negative = inhibition, usual class: inhibitors; AID 2517; 0.35% of 350,000 active; P27695; recombinant APE1, TAMRA/BHQ-2 abasic DNA cleavage fluorescence;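 further: potency means the concentration at half of the fitted maximal effect; plate controls were vehicle for no effect and reference inhibitor for full effect; nearly all actives have a fitted effect of over 55% in size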
Target sequence (P27695 whole entry, looked up): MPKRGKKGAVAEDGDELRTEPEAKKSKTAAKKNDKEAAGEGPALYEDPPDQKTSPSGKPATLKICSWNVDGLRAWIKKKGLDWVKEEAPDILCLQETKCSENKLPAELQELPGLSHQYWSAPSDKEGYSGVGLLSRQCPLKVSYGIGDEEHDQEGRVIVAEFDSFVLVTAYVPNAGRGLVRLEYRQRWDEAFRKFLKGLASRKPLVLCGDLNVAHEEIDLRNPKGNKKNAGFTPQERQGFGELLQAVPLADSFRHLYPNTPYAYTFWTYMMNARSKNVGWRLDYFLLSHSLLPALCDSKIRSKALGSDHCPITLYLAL
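Kinetic fluorescence read (525 ex/598 em nm, three reads 60 s apart) of AP-site incision; signal = third minus first read. Enzyme 0.75 nM, dual-labelled THF duplex 50 nM, compound preincubation 15 min RT.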
PI5P4K alpha inh – blocks human PI5P4K alpha kinase activity; max response, %; P48426; AID 652105; PI5P4Kalpha enzyme, ADP-Glo luminescence, 60 min; hits give low values; 1.2% of 330,000 active; active means max response of -50% or lower; inconclusive means between -30% and -50%; inactive means -30% or higher; further: value at the top dose of about 77 µM
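Compounds were pin-transferred onto PI5P4Kalpha and substrate in HEPES pH 7.4 buffer with EGTA, CHAPS and 5% DMSO. ATP (5 microM final) started the reaction, which ran 60 minutes at room temperature before ADP-Glo detection.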
Active calls of the source: *; [ ] = dose if it differs, or a comment. Unless noted, the call rests on the fitted dose curve; in most records, active means well fitted curve in the direction sought with a large enough effect; inconclusive means small, poorly fitted or top-dose-only effect, or another doubt; inactive means no such curve, though single readings can be large; an effect the other way counts as inactive or inconclusive. Unless noted, on the % scale 0 is the no-effect control and ±100 the full control effect.

Screening Cc1ccccc1NC(=O)c1nc(S(=O)(=O)Cc2ccccc2F)ncc1Cl returned FEN1 inh -16%.
For COc1cc(/C=C2/C(=N)N3C(=NC2=O)SN=C3S(C)(=O)=O)ccc1OC(=O)c1ccco1 the results were WRN helicase inh -17%[11.6 µM], FEN1 inh inconclusive, BLM inh -11%, APEX1 inh 3% and PI5P4K alpha inh -66*.
CCc1ccc(-c2csc3ncn(CC(=O)NCc4ccco4)c(=O)c23)cc1 was read as RECQ1 helicase -3%, WRN helicase inh -12%, FEN1 inh -15%, BLM inh -6%, APEX1 inh 2% and PI5P4K alpha inh -16.
Screening CC1(C)CC(=O)C2=C(C1)c1c(ccc3ccccc13)NC2c1cc([N+](=O)[O-])cc([N+](=O)[O-])c1O (configuration not stated) returned RECQ1 helicase inactive, WRN helicase inh inconclusive, FEN1 inh inconclusive, BLM inh 22µM*, APEX1 inh -5% and PI5P4K alpha inh -59*.
For NS(=O)(=O)c1ccc(NC(=O)CSc2nnc(NC3CC3)s2)cc1 the results were WRN helicase inh inconclusive, FEN1 inh -2%, APEX1 inh 11µM* and PI5P4K alpha inh inconclusive.
For CC(N)(COP(=O)(O)O)C(=O)O (configuration not stated) the results were RECQ1 helicase inactive and APEX1 inh 13%.
c1ccc2c(c1)CCCN2 was read as FEN1 inh -5%.
Nc1nc(=S)c2ncn(C3OC(CO)C(O)C3O)c2[nH]1 (configuration not stated) was read as RECQ1 helicase inconclusive, WRN helicase inh 28µM*, FEN1 inh 89µM*, BLM inh inconclusive, APEX1 inh 25µM* and PI5P4K alpha inh -81*.
For CCOc1ccc(CNC(=O)C2CCN(c3nc4ccccc4nc3C(F)(F)F)CC2)cc1OC the results were FEN1 inh 6% and BLM inh -4%.
CCOc1cc(/C=C2\NC(=O)NC2=O)cc([N+](=O)[O-])c1O was read as RECQ1 helicase 11%, WRN helicase inh -9%, FEN1 inh -17%, BLM inh -3%, APEX1 inh 9% and PI5P4K alpha inh -59*.
For Cc1ccc(F)cc1NCC(=O)Nc1ccc(Br)cc1 the results were RECQ1 helicase -12%, WRN helicase inh -28%, FEN1 inh 2%, BLM inh -5%, APEX1 inh inconclusive and PI5P4K alpha inh 29.
Screening COc1ccc(C2Nc3ccccc3C(=O)N2c2ccc(F)cc2)cc1COc1ccc(NC(C)=O)cc1 (configuration not stated) returned FEN1 inh 7%.
For Cc1cc(C)c(SSc2nnnn2-c2ccccc2)c(C)c1 the results were WRN helicase inh 4% and PI5P4K alpha inh -80*.
Cc1ccc(Cc2cnc(N3C(=N)SC(c4ccccc4)C3=O)s2)cc1 (configuration not stated) was read as RECQ1 helicase -17%, WRN helicase inh inconclusive, FEN1 inh -16%, BLM inh -6%, APEX1 inh -12% and PI5P4K alpha inh -73*.
For CSc1cccc(NC(=O)CC(c2ccc(F)cc2)N2Cc3ccccc3C2=O)c1 (configuration not stated) the results were FEN1 inh -5% and BLM inh -4%.
`CCc1ccc(CNc2ccc(O)cc2)cc1` gave RECQ1 helicase inactive, WRN helicase inh 45µM*, FEN1 inh -4%, BLM inh inconclusive, APEX1 inh 5% and PI5P4K alpha inh -54*.
Screening CCCC[C@@H]1CCCO[C@@](C(=O)NCc2ccc(S(C)(=O)=O)cc2)(C(F)(F)F)C1 returned RECQ1 helicase -7%, FEN1 inh -25%, BLM inh -3% and APEX1 inh 11%.
`CCSc1nnc(NC(=O)C2Cc3ccccc3CN2C(=O)c2ccco2)s1` (configuration not stated) gave RECQ1 helicase -15%, WRN helicase inh inconclusive, FEN1 inh -11%, BLM inh -26%, APEX1 inh 5% and PI5P4K alpha inh -52*.
For O=C1c2ccccc2-c2onc3c(N4CCN(CCO)CC4)cc(N4CCN(C(=O)c5ccco5)CC4)c1c23 the results were WRN helicase inh 151%, FEN1 inh 45µM*, BLM inh -20%, APEX1 inh 3% and PI5P4K alpha inh inconclusive.
Screening COc1cc(NS(=O)(=O)c2ccc(NC(=S)NC(=O)/C=C/c3ccc(OC)c(OC)c3)cc2)ncn1 returned RECQ1 helicase -12%, WRN helicase inh 0%[57.1 µM], FEN1 inh 45µM*, BLM inh -2%, APEX1 inh inconclusive and PI5P4K alpha inh -10.
Screening CCCc1cc2c(=O)c(-c3nc4ccccc4s3)c(COCC(=O)O)oc2cc1O returned RECQ1 helicase 0%, WRN helicase inh -23%, FEN1 inh -4%, BLM inh inconclusive, APEX1 inh -1% and PI5P4K alpha inh -74*.
CCOC(=O)c1ccc(NC(=O)c2c(NCc3sccc3C)sc3c2CCC(C)C3)cc1 (configuration not stated) was read as FEN1 inh -2% and BLM inh -8%.
Screening Cc1nc(SCC(=O)c2ccccc2)n[nH]1 returned RECQ1 helicase -10%, WRN helicase inh 2%, FEN1 inh -1%, BLM inh -1%, APEX1 inh 2% and PI5P4K alpha inh -53*.
O=C1C(=O)N(C2CCN(S(=O)(=O)c3ccccc3)CC2)CCN1Cc1ccccc1 was read as FEN1 inh 1% and BLM inh -2%.
`COc1cc(/C=C2\SC(c3ccc(C)cc3)=NC2=O)cc(OC)c1O` gave RECQ1 helicase -18%, WRN helicase inh inconclusive, FEN1 inh inconclusive, BLM inh -11% and APEX1 inh -2%.
CC(=O)Nc1ccc(C)cc1-c1nc2ccccc2n(Cc2cccc(Br)c2)c1=O was read as FEN1 inh 1% and BLM inh -2%.
For O=C(c1ccccc1)c1ccc(O)c(O)c1O the results were WRN helicase inh 28µM*, FEN1 inh inconclusive and PI5P4K alpha inh -91*.
`CC(=O)c1cnc2c(-c3ccc(Cl)cc3)cnn2c1C` gave RECQ1 helicase inactive, WRN helicase inh 14%, FEN1 inh -1%, BLM inh 4%, APEX1 inh 4% and PI5P4K alpha inh 10.
Screening CC(=O)NC1C(OC2OC(CC(O)C3OC([N+]4=CCC(=O)NC4=O)C(O)C3O)C(O)C(O)C2NC(=O)/C=C/CCCCCCCCC(C)C)OC(CO)C(O)C1O (configuration not stated) returned RECQ1 helicase 25% and APEX1 inh -3%.
For CCOC(=O)C1=C(C)N(CCCC(=O)O)C(=O)NC1c1ccc(Cl)cc1 (configuration not stated) the results were WRN helicase inh 3%, FEN1 inh 1%, BLM inh 0%, APEX1 inh 2% and PI5P4K alpha inh -93*.

Source: PubChem
